From PubChem BioAssay
A selection: hits, their analogues and other compounds. The true share with any hit is near 1.6%.
KCNQ2 inh – rat KCNQ2 potassium channel inhibitors, primary screen, cell-based, CHO-K1, FluxOR thallium flux, B-score. 20 min; hits give low values. Potassium voltage-gated channel subfamily KQT member 2 (Rattus norvegicus), O88943. actives 1.1% (n = 310,000). AID 2156, 2009. B-score at 10 µM;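 active = fluorescence ratio B-score at most minus 3 library SDs, with starting brightness B-score within 2 library SDs, cut at about -5.5 in these data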
Target sequence (O88943 whole entry, looked up): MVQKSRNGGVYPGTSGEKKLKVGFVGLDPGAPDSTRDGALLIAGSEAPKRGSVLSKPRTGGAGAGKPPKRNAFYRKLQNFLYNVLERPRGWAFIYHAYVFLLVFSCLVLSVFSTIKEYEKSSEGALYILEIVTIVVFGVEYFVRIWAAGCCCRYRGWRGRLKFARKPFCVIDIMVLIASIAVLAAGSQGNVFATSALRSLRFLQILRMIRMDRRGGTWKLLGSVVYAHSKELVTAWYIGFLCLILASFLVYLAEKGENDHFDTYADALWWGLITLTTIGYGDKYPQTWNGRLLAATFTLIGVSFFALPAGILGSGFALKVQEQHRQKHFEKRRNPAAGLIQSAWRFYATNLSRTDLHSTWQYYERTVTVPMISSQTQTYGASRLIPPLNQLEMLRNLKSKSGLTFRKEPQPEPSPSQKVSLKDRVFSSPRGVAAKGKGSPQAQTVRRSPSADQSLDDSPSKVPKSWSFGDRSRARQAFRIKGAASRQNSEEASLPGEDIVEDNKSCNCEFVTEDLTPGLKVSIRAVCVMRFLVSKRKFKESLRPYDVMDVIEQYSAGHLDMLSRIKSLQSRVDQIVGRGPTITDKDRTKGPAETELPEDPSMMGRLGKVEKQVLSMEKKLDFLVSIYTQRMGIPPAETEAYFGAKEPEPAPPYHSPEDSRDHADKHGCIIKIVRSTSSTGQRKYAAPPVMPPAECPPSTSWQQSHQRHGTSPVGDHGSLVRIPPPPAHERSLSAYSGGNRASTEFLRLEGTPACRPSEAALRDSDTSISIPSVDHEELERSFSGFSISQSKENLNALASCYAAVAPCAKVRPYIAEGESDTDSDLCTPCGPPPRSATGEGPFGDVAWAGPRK
KCNQ2 pot – potentiators of rat KCNQ2 potassium channel | Potassium voltage-gated channel subfamily KQT member 2 (Rattus norvegicus), O88943 | CHO-K1 KCNQ2, FluxOR thallium flux fluorescence; hits give high values | B-score at 10 µM | actives 0.54% (n = 310,000) | AID 2239, 2010;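 active = fluorescence ratio B-score at least 3 SD of library B-scores, with initial fluorescence B-score within 3 of them, cut at about 5.3 in these data; same plate scores as AID 2156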;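 note: B-score of peak minus minimum over baseline fluorescence ratio after K+ and Tl+ stimulus; positive B-score means potentiation of KCNQ2 with more thallium influx and brighter signal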
KCNQ2 inh conf – rat KCNQ2 potassium channel inhibitors, confirmation, cell-based, thallium flux | activity change, negative = inhibition, % at 10 µM | actives 57% (n = 1,000) | shares compounds with KCNQ2 inh | KCNQ2-expressing cells, inhibition; hits give low values
KCNQ1 spec – human KCNQ1 channel inhibition, counter-screen for KCNQ2 inhibitor project, cell-based, FluxOR thallium flux | shares compounds with KCNQ2 inh | KCNQ1-expressing cells, FluxOR thallium flux fluorescence; hits give low values | activity change, negative = inhibition, % at 10 µM | actives 15% (n = 1,000);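 active = activity change at least 3 SD of negative controls below their mean in both duplicate wells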;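 note: CHO cells stably transfected with KCNQ1 and depolarized by potassium stimulus; peak minus minimum fluorescence over baseline after thallium addition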
CHO parental ctr – thallium flux change in parental CHO cells, counter-screen for KCNQ2 inhibitor project | shares compounds with KCNQ2 inh | hits give low values | activity change, % at 10 µM | actives 14% (n = 1,000) | AID 493029, 2011
KCNQ2 patch conf – rat KCNQ2 channel inhibitors, confirmation, cell-based, automated patch clamp, single concentration; shares compounds with KCNQ2 inh; KCNQ2-expressing cells, automated patch clamp current; calls only at 10 µM; actives 49% (n = 550); AID 588531, 2011
Each line names hits and unclear results; the compound was inactive in the other large screens (follow-up assays come after a bar, where shown). Unless noted, the rule behind the calls is not given here.

Cc1cc(OCC(=O)N(C)C2CCCCC2)cc(C)c1Cl	KCNQ2 inh -7.4 | KCNQ2 inh conf -43% | KCNQ1 spec -46% | CHO parental ctr -38% | KCNQ2 patch conf active
COc1ccc(OC)c(/C=C/C(=O)N2CCCc3ccccc32)c1	KCNQ2 inh -7 | KCNQ2 inh conf -38% | KCNQ1 spec inactive | CHO parental ctr inactive | KCNQ2 patch conf inactive
CCOC(=O)CNc1c(-c2ccc(OC)cc2)nc2ccc(Cl)cn12	KCNQ2 inh -8.9 | KCNQ2 inh conf -28% | KCNQ1 spec inactive | CHO parental ctr inactive | KCNQ2 patch conf active
O=C1CCCCN1CCCC(=O)N1CCCC(Nc2ccc(F)c(F)c2)C1 (centres undefined)	none (no result: KCNQ2 pot)
O=C(NN1C(=O)/C(=C/c2ccc(O)c(O)c2)SC1=S)c1ccccc1	none (no result: KCNQ2 pot)
C=CCN1C(=NC(=O)COc2ccc(Cl)cc2)SC2CS(=O)(=O)CC21 (centres undefined)	none
COc1ccc(/C=C2\N=C(c3ccccc3)NNC2=O)cc1	none (no result: KCNQ2 pot)
CCCC(=O)NCCc1nc2ccccc2n1CCC	none
Cc1ccc(CN2CCN(Cc3ccc4cccc(F)c4n3)CC2CCO)cc1 (centres undefined)	none (no result: KCNQ2 pot)
Cc1cc(C)n(-c2nc3ccccc3nc2N2CCN(C(=O)c3ccc(Cl)cc3)CC2)n1	KCNQ2 inh -8.4 | KCNQ2 inh conf -32% | KCNQ1 spec -30% | CHO parental ctr -24% | KCNQ2 patch conf active
O=C(Oc1ccc2ccccc2c1Br)N1CCCCCC1	KCNQ2 inh -6.7 | KCNQ2 inh conf inactive | KCNQ1 spec inactive | CHO parental ctr inactive
CCCCc1ccc(NC(=O)COCC)cc1	none
CC(C)(C)c1csc(NC(=O)c2ccc(Cl)s2)n1	none
CN(C)CCn1c(SCc2ccccc2C#N)nc2c(sc3ccccc32)c1=O	none (no result: KCNQ2 pot)
COc1ccc(-c2nc(CN(C)C(C)c3ccon3)c(C)o2)c(C)c1C (centres undefined)	none (no result: KCNQ2 pot)
CCOc1ccc(CN2CCCC(CO)(Cc3ccccc3F)C2)cc1 (centres undefined)	none
Fc1ccc(-c2csc(N3CCC(c4ccccc4)C3)n2)cc1 (centres undefined)	KCNQ2 inh -9.49 | KCNQ2 inh conf inactive | KCNQ1 spec inactive | CHO parental ctr inactive
Cc1cccc(OCC(=O)Nc2cccc(-c3nnc(-c4ccccc4)o3)c2)c1C	none
O=C(Nc1cccc(Cl)c1)c1ccc(S(=O)(=O)NCC2CCCO2)cc1 (centres undefined)	none (no result: KCNQ2 pot)
O=c1c2cnn(-c3ccccc3)c2nc(-c2cccs2)n1-c1ccc(Cl)cc1	none (no result: KCNQ2 pot)
COc1cc(C(=O)OCCCN=C2NS(=O)(=O)c3ccccc32)cc(OC)c1OC	none
CCN(CC)C(=O)c1c2c(nc3ccccc13)-c1ccccc1CC2	KCNQ2 inh -8.8 | KCNQ2 inh conf inactive | KCNQ1 spec inactive | CHO parental ctr inactive
CCOC(=O)C1=C(C)N(c2ccc(OCC)cc2)C(=O)/C1=C\c1ccco1	none (no result: KCNQ2 pot)
O=C(c1ccccc1)c1nc2ccccc2n(CCCn2c(=O)c(C(=O)c3ccccc3)nc3ccccc32)c1=O	KCNQ2 inh -9.01 | KCNQ2 inh conf inactive | KCNQ1 spec inactive | CHO parental ctr inactive
CC(C(=O)NCCS(=O)(=O)c1ccc(Br)cc1)S(=O)(=O)c1ccc(Cl)cc1 (centres undefined)	none (no result: KCNQ2 pot)
CC1CCC(NC(=O)Cn2c(=O)oc3ccccc32)CC1 (centres undefined)	none
O=C(O)c1oc2ccccc2c1CSc1ccc(Cl)cc1	none
CCN(CC)c1ccc(NC(=O)C2CCCC2)cc1	none
Cc1ccc(-c2cc(-c3ccccc3)nc(Cl)n2)cc1	KCNQ2 inh -8.3 | KCNQ2 inh conf inactive | KCNQ1 spec inactive | CHO parental ctr inactive
CCN(CC)C(=O)Oc1ccc2ccccc2c1Br	none (no result: KCNQ2 pot)
COc1ccc(-c2nc3ccccc3n2Cc2ccccc2)cc1	none (no result: KCNQ2 pot)
CCN(CC(=O)Nc1c(F)cccc1F)C(=O)C1CCN(c2ncnc3sc(C)c(C)c23)CC1	none (no result: KCNQ2 pot)
Cc1c(C)n(C(=O)CN2CCN(c3ccccc3)CC2)c2ccccc12	KCNQ2 inh -7.8 | KCNQ2 inh conf inactive | KCNQ1 spec inactive | CHO parental ctr inactive
COc1ccc(C)cc1NC(=O)CNc1ccc(C(C)=O)cc1	none (no result: KCNQ2 pot)
CCN(CC)S(=O)(=O)c1ccc(S(=O)(=O)N2CCCC(C(=O)NC3CC3)C2)cc1 (centres undefined)	none
Cc1ccc(/C=C2/C(=O)ON=C2c2ccccc2)o1	KCNQ2 inh -9 | KCNQ2 inh conf -24% | KCNQ1 spec inactive | CHO parental ctr inactive | KCNQ2 patch conf inactive
COc1ccccc1C(=O)NCCC(=O)NCc1cccs1	none
CC(=O)C1=C(C)NC(SCC(N)=O)=C(C#N)C1CC(C)C (centres undefined)	none (no result: KCNQ2 pot)
COc1cc2c(cc1OC)CN(CCC(=O)c1ccc(Br)cc1)CC2	KCNQ2 inh -9.58 | KCNQ2 inh conf -45.0% | KCNQ1 spec -43.0% | CHO parental ctr -35.5% | KCNQ2 patch conf inactive
CCOC(=O)N1CCN(CCC(=O)c2ccc(Br)cc2)CC1	KCNQ2 inh -7.14 | KCNQ2 inh conf inactive | KCNQ1 spec inactive | CHO parental ctr inactive
Cc1ccc(NC(=O)c2cc(S(=O)(=O)N3CCOCC3)cn2C)cc1Cl	none
C/C(=N/NC(=O)CNC(=O)c1cccnc1)c1ccc(Cl)c(Cl)c1	none (no result: KCNQ2 pot)
O=C(NC(=S)Nc1cccc2c(O)cccc12)c1ccco1	none
Cc1cc(C)nc(NC(=O)c2cc(-c3ccc4c(c3)OCO4)nc3ccccc23)c1	KCNQ2 inh -7.7 | KCNQ2 inh conf -32% | KCNQ1 spec inactive | CHO parental ctr inactive | KCNQ2 patch conf active
COc1ccc(CN(C(=O)c2ccco2)c2ccc(C)c(C)c2)cc1	KCNQ2 inh -6.66 | KCNQ2 inh conf inactive | KCNQ1 spec inactive | CHO parental ctr inactive
CCOC(=O)c1cnc2c(OC)cccc2c1N1CCN(c2ccccc2OC)CC1	KCNQ2 inh -12 | KCNQ2 inh conf -30% | KCNQ1 spec inactive | CHO parental ctr inactive | KCNQ2 patch conf inactive
CC1CN(C(=O)COC(=O)c2ccccc2O)CC(C)O1 (centres undefined)	none
CCc1ccccc1N(CC(=O)NC1CCCCC1)C(=O)CNC(=O)c1ccco1	none
